PubChem BioAssay
The source made the active and inactive calls. Unless noted, no rule for the calls is given here.

Assays:
[1] = compounds binding Alexa647 anti-His antibody – biochemical, small-molecule microarray, 635 nm fluorescence, artefact control for SMM control protein annotation, primary screen (AID 1128); conditions: higher = more signal;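 also: score merges feature fluorescence with signal-to-noise for each printed compound spot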
[2] = test system: Human papillomavirus type 1a E7 protein (residues 1-88); assay: HPV1a E7 small-molecule binders, primary screen, biochemical, small-molecule microarray, residues 1-88, 635 nm (AID 1129); conditions: small-molecule microarray binding, fluorescence 635 nm; higher = more signal
[3] = molecular target: Focal adhesion kinase 1 (Homo sapiens) (UniProt Q05397); assay: PTK2 protein binding on printed compound slides – biochemical, small-molecule microarray, 635/667 nm fluorescence, BSA, DTT, primary screen (AID 1130); conditions: 635 nm fluorescence, higher = more signal;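 also: composite of spot emission at 667 nm and signal to noise over triplicate slides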
Sequence of Focal adhesion kinase 1 (Homo sapiens) (Q05397 whole entry, looked up): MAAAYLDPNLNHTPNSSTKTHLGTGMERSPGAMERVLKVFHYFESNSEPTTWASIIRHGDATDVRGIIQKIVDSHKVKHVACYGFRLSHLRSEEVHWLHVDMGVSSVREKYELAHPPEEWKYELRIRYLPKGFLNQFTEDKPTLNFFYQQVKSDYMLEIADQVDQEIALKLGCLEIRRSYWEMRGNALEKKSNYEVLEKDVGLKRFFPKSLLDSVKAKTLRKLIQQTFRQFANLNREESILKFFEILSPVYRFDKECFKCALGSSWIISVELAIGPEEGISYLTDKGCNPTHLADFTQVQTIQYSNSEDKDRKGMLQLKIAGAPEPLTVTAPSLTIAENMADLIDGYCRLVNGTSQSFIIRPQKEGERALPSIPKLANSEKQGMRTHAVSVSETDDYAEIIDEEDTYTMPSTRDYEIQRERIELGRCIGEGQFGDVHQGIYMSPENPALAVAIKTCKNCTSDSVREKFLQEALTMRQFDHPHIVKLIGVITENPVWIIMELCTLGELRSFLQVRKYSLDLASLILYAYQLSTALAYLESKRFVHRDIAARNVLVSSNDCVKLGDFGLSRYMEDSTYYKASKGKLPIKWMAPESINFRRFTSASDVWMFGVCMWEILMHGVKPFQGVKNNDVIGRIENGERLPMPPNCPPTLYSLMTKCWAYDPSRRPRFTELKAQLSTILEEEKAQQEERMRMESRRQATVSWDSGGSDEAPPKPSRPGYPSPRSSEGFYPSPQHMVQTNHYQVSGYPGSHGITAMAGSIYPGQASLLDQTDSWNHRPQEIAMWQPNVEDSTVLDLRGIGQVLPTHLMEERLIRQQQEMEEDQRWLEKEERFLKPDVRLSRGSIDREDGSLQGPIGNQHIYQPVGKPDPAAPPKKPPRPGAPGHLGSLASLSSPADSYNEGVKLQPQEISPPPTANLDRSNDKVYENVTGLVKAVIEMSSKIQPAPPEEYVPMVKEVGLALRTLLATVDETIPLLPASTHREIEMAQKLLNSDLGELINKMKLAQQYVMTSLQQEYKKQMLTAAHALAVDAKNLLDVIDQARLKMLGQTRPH

[4] = test system: Fibrinogen (Alexa647-labelled); assay: Alexa647-fibrinogen binding to printed small molecules – biochemical, small-molecule microarray, 635/667 nm fluorescence, artefact control for SMM control-protein annotation, profiling panel (AID 1131); conditions: fibrinogen-A647 binding fluorescence, higher = more signal;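 also: z-score merges 667 nm fluorescence with per-spot signal-to-noise over triplicate slides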
[5] = molecular target: Follistatin (Homo sapiens) (UniProt P19883); assay: FST protein binding to printed compounds – biochemical, small-molecule microarray, 635/667 nm fluorescence, primary screen (AID 1132); conditions: 635 nm fluorescence, higher = more signal
Sequence of Follistatin (Homo sapiens) (P19883 whole entry, looked up): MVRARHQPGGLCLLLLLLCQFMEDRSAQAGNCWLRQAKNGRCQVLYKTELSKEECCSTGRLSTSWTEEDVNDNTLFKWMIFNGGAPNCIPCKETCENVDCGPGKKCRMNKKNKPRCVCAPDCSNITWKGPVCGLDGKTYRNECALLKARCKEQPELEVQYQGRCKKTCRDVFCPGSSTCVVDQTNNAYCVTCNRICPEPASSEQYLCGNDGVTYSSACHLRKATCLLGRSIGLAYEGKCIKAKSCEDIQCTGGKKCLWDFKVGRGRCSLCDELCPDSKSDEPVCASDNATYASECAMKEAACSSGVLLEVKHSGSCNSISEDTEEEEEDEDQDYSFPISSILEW

[6] = molecular target: Fibroblast growth factor 2 (Homo sapiens) (UniProt P09038); assay: basic fibroblast growth factor binding to printed compounds – biochemical, small-molecule microarray, 635/667 nm fluorescence, primary screen (AID 1133); conditions: FGF2, fluorescence 635/667, higher = more signal
Sequence of Fibroblast growth factor 2 (Homo sapiens) (P09038 whole entry, looked up): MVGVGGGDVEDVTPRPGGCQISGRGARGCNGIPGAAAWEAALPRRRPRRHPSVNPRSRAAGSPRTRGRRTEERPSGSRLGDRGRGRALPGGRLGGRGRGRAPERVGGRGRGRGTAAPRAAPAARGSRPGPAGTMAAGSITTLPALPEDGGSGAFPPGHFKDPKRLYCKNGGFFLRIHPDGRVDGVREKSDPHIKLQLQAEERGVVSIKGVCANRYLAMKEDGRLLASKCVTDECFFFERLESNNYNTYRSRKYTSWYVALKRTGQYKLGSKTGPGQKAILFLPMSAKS

[7] = JC-1 mitochondrial potential readout, lung cancer cells – cell-based, A549, JC-1 fluorescence, basal, 24 h, 100 nL, profiling panel (AID 1138); conditions: higher = more signal;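 also: A549 lung adenocarcinoma cells under basal conditions with no added stimulus; test concentration not given here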
Lefty1 = Lefty1 protein binding to printed compounds – biochemical, small-molecule microarray, 635/667 nm fluorescence, primary screen (AID 1139); conditions: fluorescence 635/667, higher = more signal
[8] = test system: wheat germ agglutinin (Triticum aestivum), Alexa647-labelled; assay: Alexa647-WGA lectin binding to printed small molecules – biochemical, small-molecule microarray, 635/667 nm fluorescence, artefact control for SMM control-protein annotation, profiling panel (AID 1140); conditions: WGA-A647 binding, 635 nm fluorescence, higher = more signal;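 also: score merges 667 nm feature emission with signal to noise over triplicate slides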
[9] = molecular target: Luciferin 4-monooxygenase (Photinus pyralis) (UniProt P08659); assay: inhibition of purified Photinus pyralis luciferase – biochemical, luminescence, purified enzyme, 2006 set, primary screen (AID 1141); conditions: purified firefly luciferase, SteadyGlo luminescence, 30 min; higher = more signal, called active from +8 up or from −8 down;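 also: cell-free assay with purified firefly luciferase at 100 ng per well in PBS; test concentration not given here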
Sequence of Luciferin 4-monooxygenase (Photinus pyralis) (P08659 whole entry, looked up): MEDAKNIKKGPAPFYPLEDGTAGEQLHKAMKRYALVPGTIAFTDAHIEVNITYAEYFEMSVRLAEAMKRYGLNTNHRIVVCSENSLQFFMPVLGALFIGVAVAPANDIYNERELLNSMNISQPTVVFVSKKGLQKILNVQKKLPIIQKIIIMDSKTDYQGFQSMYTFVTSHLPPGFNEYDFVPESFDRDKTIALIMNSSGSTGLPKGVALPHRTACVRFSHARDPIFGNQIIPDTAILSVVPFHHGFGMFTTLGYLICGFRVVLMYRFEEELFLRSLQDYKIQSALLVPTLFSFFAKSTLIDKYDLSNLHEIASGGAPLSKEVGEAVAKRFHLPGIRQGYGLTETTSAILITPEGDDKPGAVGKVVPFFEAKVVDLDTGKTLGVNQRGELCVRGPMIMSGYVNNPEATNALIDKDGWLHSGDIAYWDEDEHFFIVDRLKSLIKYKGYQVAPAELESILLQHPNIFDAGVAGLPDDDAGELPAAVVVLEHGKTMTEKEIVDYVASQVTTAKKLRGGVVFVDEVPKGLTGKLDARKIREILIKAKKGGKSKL

[10] = test system: Wnt5a (protein binding on small-molecule microarray); assay: small molecules binding Wnt5a protein – biophysical, small-molecule microarray, 635/667 nm fluorescence, primary screen (AID 1142); conditions: 635 nm fluorescence, higher = more signal;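 also: fluorescence read at 667 nm with signal to noise per printed feature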
[11] = ATP-based viability of Huh7 replicon cells – cell-based, CellTiter-Glo luminescence, basal, 48 h, cytotoxicity control for HCV replication inhibitor project, primary screen (AID 1143); conditions: higher = more signal, called active from +8 up or from −8 down;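 also: Huh7 hepatoma cells carrying a hepatitis C replication reporter with no stimulus; test concentration not given here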
[12] = Pseudomonas biofilm growth suppression – PAO1 strain, BacTiter-Glo luminescence, LB-PBS, primary screen (AID 1144); conditions: P. aeruginosa PAO1 biofilm, 12 h, higher = more signal
[13] = basal CRE-LacZ reporter activity in PC12 – cell-based, unstimulated, primary screen (AID 1145); conditions: no forskolin, luminescence, 4.5 h, higher = more signal, called active from +8 up or from −8 down
[14] = forskolin-driven CRE-LacZ activity in PC12 – cell-based, CRE-LacZ reporter, forskolin-stimulated, primary screen (AID 1146); conditions: luminescence, 4.5 h, higher = more signal, called active from +8 up or from −8 down;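 also: PC12 cells with 6xCRE LacZ reporter stimulated by forskolin 10 µM; beta-galactosidase reporter signal reflecting CREB driven transcription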
[15] = molecular target: Streptavidin (Streptomyces avidinii) (UniProt P22629); assay: compounds binding control protein streptavidin – biophysical, small-molecule microarray, 635/667 nm fluorescence, artefact control for SMM compound annotation, primary screen (AID 1147); conditions: higher = more signal;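 also: signal reflects streptavidin binding to arrayed compounds as a control protein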
Sequence of Streptavidin (Streptomyces avidinii) (P22629 whole entry, looked up): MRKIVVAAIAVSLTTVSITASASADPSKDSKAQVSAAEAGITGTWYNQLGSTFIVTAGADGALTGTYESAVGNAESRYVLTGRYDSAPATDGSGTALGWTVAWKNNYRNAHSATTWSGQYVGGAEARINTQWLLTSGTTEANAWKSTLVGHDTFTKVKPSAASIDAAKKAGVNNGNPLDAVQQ

[16] = probe aInhba binding on compound microarray – biochemical, small-molecule microarray, 635/667 nm fluorescence, primary screen (AID 1148); conditions: higher = more signal;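 also: score merges 667nm spot fluorescence with signal-to-noise for antibody binding to printed compounds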
Torsin-1A (Homo sapiens) [17] = molecular target: Torsin-1A (Homo sapiens) (UniProt O14656); assay: TOR1A wild-type binding on microarray – cell lysate, small-molecule microarray, lysate, 635/667 nm, primary screen (AID 1149); conditions: COS7 hTOR1A-WT lysate, 635 nm fluorescence, higher = more signal
Sequence of Torsin-1A (Homo sapiens) (O14656 whole entry, looked up): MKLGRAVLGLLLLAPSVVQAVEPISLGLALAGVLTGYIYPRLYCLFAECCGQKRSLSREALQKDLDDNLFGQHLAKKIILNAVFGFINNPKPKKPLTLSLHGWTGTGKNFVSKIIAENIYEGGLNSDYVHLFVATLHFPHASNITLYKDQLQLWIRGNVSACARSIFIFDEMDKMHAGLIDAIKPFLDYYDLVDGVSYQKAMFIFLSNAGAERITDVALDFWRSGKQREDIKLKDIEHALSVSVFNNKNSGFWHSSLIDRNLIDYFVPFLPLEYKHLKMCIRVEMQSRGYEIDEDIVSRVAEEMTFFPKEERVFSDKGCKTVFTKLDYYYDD

Torsin-1A (Homo sapiens) [18] = molecular target: Torsin-1A (Homo sapiens) (UniProt O14656); assay: torsin A mutant lysate binding on microarrays – cell lysate, small-molecule microarray, COS7 lysate, 635/667 nm fluorescence, primary screen (AID 1150); conditions: COS7 hTOR1A mutant lysate, 635 nm fluorescence, higher = more signal;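 also: score pools 667 nm emission and signal to noise measuring lysate protein binding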
[19] = test system: Sonic hedgehog protein (Shh); assay: Sonic hedgehog microarray binding compounds – biochemical, small-molecule microarray, 635/667 nm fluorescence, primary screen (AID 1151); conditions: 635 nm fluorescence, higher = more signal;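 also: Shh protein binding to compounds spotted on small-molecule microarray slides; score combines spot fluorescence intensity with signal-to-noise across triplicate slides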

| SMILES | composite z-score [1] | composite z-score [2] | composite z-score [3] | composite z-score [4] | composite z-score [5] | composite z-score [6] | z-score [7] | composite z-score (Lefty1) | composite z-score [8] | z-score [9] | composite z-score [10] | z-score [11] | z-score [12] | z-score [13] | z-score [14] | composite z-score [15] | composite z-score [16] | composite z-score (Torsin-1A (Homo sapiens) [17]) | composite z-score (Torsin-1A (Homo sapiens) [18]) | composite z-score [19] |
| --- | --- | --- | --- | --- | --- | --- | --- | --- | --- | --- | --- | --- | --- | --- | --- | --- | --- | --- | --- | --- |
| CCCCC=C[C@@H](NC(=O)c1ccco1)c1ccccc1 | 0.34 | -1.19 | -0.0668 | 1.01 | 0.487 | 0.133 | -0.881 | -0.337 | 0.653 | 2.18 (inactive) | 0.143 | -1.08 (inactive) | -0.668 (inactive) | 0.19 (inactive) | -0.0695 (inactive) | 0.889 | 0.194 | 0.129 | 0.225 | 0.0154 |
| COCCCNC(=O)[C@@]1(c2ccc([N+](=O)[O-])cc2)CC(=O)N(CC23CC4CC(CC(C4)C2)C3)[C@@H]1c1ccc(CO)cc1 | 0.344 | 1.18 | 0.745 | 0.799 | 1.27 | 1.62 | 0.846 | 0.983 | 0.203 | 0.183 (inactive) | 0.459 | -4.39 (inactive) | -1.51 (inactive) | -0.179 (inactive) | -0.284 (inactive) | 0.0765 | -0.0018 | 1.02 | 0.894 | 2.13 |
| COC(=O)C1=CC(CCCO)=CC(C2CC2)N(Cc2sc3ccccc3c2Cl)C=C1C(=O)OC (stereo not given) | 3.11 | 1.25 | 1.31 | 1.04 | 0.939 | 0.0634 | 1.14 | 0.222 | 0.728 | -0.96 (inactive) | 0.351 | -3.83 (inactive) | 0.989 (inactive) | -0.464 (inactive) | 0.106 (inactive) | 2.17 | 0.19 | 0.688 | 0.806 | -0.112 |
| COC(=O)[C@@]1(Cc2ccccc2)[C@H]2c3cc(C(=O)N4CCCC4)n(C)c3C[C@H]2CN1C(=O)c1ccccc1 | 1.95 | 0.762 | 1.73 | 1.03 | 0.725 | -0.915 | 0.244 | -0.0781 | 1.06 | 0.271 (inactive) | 0.0131 | -1.6 (inactive) | 0.218 (inactive) | -0.182 (inactive) | 0.504 (inactive) | 1.64 | 0.271 | -0.212 | 0.0645 | -0.157 |
| COC(=O)[C@@]1(Cc2ccc(OC)cc2)[C@H]2c3cc(C(=O)N4CCCC4)n(CCc4c[nH]c5cc(F)ccc45)c3C[C@H]2CN1C(=O)c1ccccc1 | 1.46 | 1.25 | 0.861 | 0.994 | 1.23 | 0.303 | 0.509 | 0.0312 | 1.18 | 0.378 (inactive) | 0.313 | -1.26 (inactive) | -0.0146 (inactive) | 0.773 (inactive) | 0.199 (inactive) | 2.19 | 0.636 | 0.188 | 1.25 | 0.133 |
| COc1ccccc1CN1C(=O)c2ccccc2[C@@H](C(=O)NCCN2CCOCC2)[C@@H]1c1ccc(CO)cc1 | -0.355 | 0.789 | -0.444 | 0.234 | 0.912 | 1.26 | 0.708 | -0.0327 | 0.285 | 0.706 (inactive) | 0.274 | -0.916 (inactive) | -1.04 (inactive) | 0.001 (inactive) | -1.09 (inactive) | 0.156 | -0.13 | 0.52 | 0.767 | 0.197 |
| COc1ccc([Si](C)(C)[C@H]2[C@H](CCn3cc([C@H](O)c4ccccc4)nn3)O[C@@]3(C(=O)N(Cc4cccc(N5CCC5=O)c4)c4ccccc43)[C@@H]2C)cc1 | 0.396 | 0.302 | -0.0817 | 0.435 | 1.34 | 1.54 | 2.35 | 0.811 | 0.219 | -0.719 (inactive) | 0.42 | -1.67 (inactive) | 0.115 (inactive) | 2.55 (inactive) | -0.157 (inactive) | 0.552 | -0.045 | 0.358 | 0.0772 | 1.9 |
| O=C1C=CC(=O)[C@@H]2CC(COc3ccccc3)=C3[C@@H](CCc4ccccc4)OB(O)C[C@@H]3[C@H]12 | 0.346 | 0.273 | -0.0461 | -0.0249 | 1.08 | 0.45 | -1.59 | 0.411 | -0.158 | -3.18 (inactive) | 0.135 | -2.77 (inactive) | 0.452 (inactive) | 4.76 (inactive) | 4.47 (inactive) | -0.132 | -0.231 | -0.386 | -0.0222 | 1.3 |
| CC(C)c1ccc(NN2C(C(O)c3c(F)cccc3Cl)C=CC3C(=O)N(c4ccccc4)C(=O)C32)cc1 (stereo not given) | 0.825 | 1.13 | 0.823 | 0.935 | 1.02 | -0.0904 | -1.27 | -0.0553 | 0.959 | -1.12 (inactive) | 0.658 | -0.78 (inactive) | -0.53 (inactive) | -0.519 (inactive) | 0.746 (inactive) | 1.47 | 0.765 | 0.213 | -0.164 | -0.182 |
| COC(=O)[C@@]1(Cc2ccc(F)cc2)[C@H]2c3cc(C(=O)N4CCCC4)n(Cc4cccc5ccccc45)c3C[C@H]2CN1C(=O)c1ccccc1 | 1.98 | 1.28 | 2.08 | 0.83 | 0.0834 | -0.426 | 0.917 | -0.0668 | 1.06 | 0.943 (inactive) | 0.255 | -1.8 (inactive) | 0.233 (inactive) | 0.397 (inactive) | 0.422 (inactive) | 0.95 | 0.434 | 0.341 | -0.0286 | -0.408 |
